In ChEMBL document CHEMBL5606460, “ASAP - DENV-2 NS2B-NS3 protease fluorescence single point” (2024) one finds inhibition data, which are given here for 25 compounds.

The assay has as its target Genome polyprotein (dengue virus type 2) (UniProt P29990).
Where [1] appears, read: Thailand/16681/1984, Concentration 25.0 uM, Number of replicates 1.0.

Hit rate of the full screen: of about 2,000 compounds, about 110 (5.5%) showed an effect of 50% or more. This excerpt belongs to a sample that is enriched for strong results.

One may read the inhibition as the relative decrease from the control value, in per cent. Turning to `CCc1nc(CNC(=O)[C@]2(c3ccc(F)cc3)CCCNC2)n[nH]1`, the inhibition runs as follows: (Thailand/16681/1984, Concentration 49.5 uM, Number of replicates 2.0, Standard deviation 0.49799700461423274 %) -1.23%; (Thailand/16681/1984, Concentration 99.01 uM, Number of replicates 2.0, Standard deviation 0.6482125452450617 %) -1.25%; (Thailand/16681/1984, Concentration 198.0 uM, Number of replicates 2.0, Standard deviation 1.0139545093997464 %) -1.41%.
In the case of `O=Cc1ccc(N2CCC(C(=O)NCc3ccccc3Br)CC2)cc1`, under setting [1], the inhibition was 12.3%.
Consider `O=Cc1ccc(N2CCC(C(=O)NCc3ccc4ccccc4n3)CC2)cc1`, for which the inhibition under setting [1] came out at 12.8%.
`Cc1nc(C2CCN(Cc3c[nH]c4ccccc34)CC2)sc1C(=O)O`: the inhibition (Thailand/16681/1984, Concentration 49.5 uM, Number of replicates 2.0, Standard deviation 2.532196482700825 %) is -7.37%; the inhibition (Thailand/16681/1984, Concentration 99.01 uM, Number of replicates 2.0, Standard deviation 0.1962596660766768 %) was -5.26%; the inhibition (Thailand/16681/1984, Concentration 198.0 uM, Number of replicates 2.0, Standard deviation 1.7247831523377455 %) was -1.52%.
For `COC(=O)c1cncc(C(=O)Nc2ccncc2C)c1`, the inhibition is 2.4% (Thailand/16681/1984, Concentration 49.5 uM, Number of replicates 2.0, Standard deviation 6.3209660189886 %); -1.8% (Thailand/16681/1984, Concentration 99.01 uM, Number of replicates 2.0, Standard deviation 0.9582277355643998 %); -2.38% (Thailand/16681/1984, Concentration 198.0 uM, Number of replicates 2.0, Standard deviation 0.7051109593221626 %).
As to `Cc1cc(S(=O)(=O)NCCNC(=O)c2ccc(O)c(NC(=O)c3ccncc3F)c2C)c(C)s1`, the inhibition reads like this: (Thailand/16681/1984, Concentration 49.5 uM, Number of replicates 2.0, Standard deviation 0.0696651159595359 %) -1.95%; (Thailand/16681/1984, Concentration 99.01 uM, Number of replicates 2.0, Standard deviation 0.12517951182523615 %) -1.5%; (Thailand/16681/1984, Concentration 198.0 uM, Number of replicates 2.0, Standard deviation 0.5034395957498385 %) 0.045%.
`COc1ccc(CN(C)C(=O)C2CCN(c3ccc(C=O)cc3)CC2)c(OC)c1`: the inhibition under setting [1] turned out to be 14%.
Regarding `NC(=O)c1c(NC(=O)C2CCN(c3ccc(C=O)cc3)CC2)sc2c1CCCC2`, the inhibition under setting [1] came to 38.6%.
For the compound `CCn1cc(S(=O)(=O)Nc2ccc(Cl)cc2C(=O)NC)cn1`, under “Thailand/16681/1984, Concentration 49.5 uM, Number of replicates 2.0, Standard deviation 0.5029835247021022 %”, the inhibition was -6.21%.
As to `C[C@@H](c1ccccc1)N(C(=O)C1CCN(c2ccc(C=O)cc2)CC1)[C@@H](C)c1ccccc1`, the inhibition under setting [1] amounted to 15.2%.
Turning to `CC1(C)Cc2sc(NC(=O)Cc3ccc(S(N)(=O)=O)cc3)c(C#N)c2CN1CC1CCCCC1`, the inhibition reads like this: (Thailand/16681/1984, Concentration 49.5 uM, Number of replicates 2.0, Standard deviation 0.009484052439315419 %) 8.25%; (Thailand/16681/1984, Concentration 99.01 uM, Number of replicates 2.0, Standard deviation 0.7150155530159198 %) 14.5%; (Thailand/16681/1984, Concentration 198.0 uM, Number of replicates 2.0, Standard deviation 0.2762742778628508 %) 23.9%.
`Cc1cc(N)cc(CNC(=O)c2ccccc2Cc2cccc3c(CO)cc(C)nc23)c1`: the inhibition reads like this: (Thailand/16681/1984, Concentration 49.95 uM, Number of replicates 2.0, Standard deviation 1.0161746789387547 %) 47.1%; (Thailand/16681/1984, Concentration 99.9 uM, Number of replicates 2.0, Standard deviation 1.7549489162224476 %) 74.7%.
As to `Cc1cc(CO)c2cccc(CC(=O)NCc3sccc3C)c2n1`, the inhibition runs as follows: (Thailand/16681/1984, Concentration 49.95 uM, Number of replicates 2.0, Standard deviation 0.3413314788746907 %) 44%; (Thailand/16681/1984, Concentration 99.9 uM, Number of replicates 2.0, Standard deviation 0.321257440691134 %) 63.7%.
As to `Cc1cc(CO)c2cccc(Cc3ccccc3C(=O)NCc3ccc(S(N)(=O)=O)cc3)c2n1`, the inhibition by setting is: (Thailand/16681/1984, Concentration 49.95 uM, Number of replicates 2.0, Standard deviation 1.5695359944911405 %) 4.94%; (Thailand/16681/1984, Concentration 99.9 uM, Number of replicates 2.0, Standard deviation 2.135114838489864 %) 9.8%.
As to `Cc1cc(CO)c2cccc(Cc3ccccc3C(=O)NCc3ccc(C(N)=O)cc3)c2n1`, the inhibition is, setting by setting: (Thailand/16681/1984, Concentration 49.95 uM, Number of replicates 2.0, Standard deviation 0.2888981019288338 %) 2.07%; (Thailand/16681/1984, Concentration 99.9 uM, Number of replicates 2.0, Standard deviation 0.18972386998439544 %) 5.84%.
`Cc1cc(CO)c2cccc(Cc3cccc(C(=O)NCc4sccc4C)c3)c2n1`: the inhibition reads like this: (Thailand/16681/1984, Concentration 49.95 uM, Number of replicates 2.0, Standard deviation 0.7466793423372446 %) 1.25%; (Thailand/16681/1984, Concentration 99.9 uM, Number of replicates 2.0, Standard deviation 0.16169689007422708 %) 23.8%.
`Cc1cc(CO)c2cccc(Cc3ccccc3C(=O)NCc3sccc3C)c2n1`: the inhibition (Thailand/16681/1984, Concentration 49.95 uM, Number of replicates 2.0, Standard deviation 0.661878407993628 %) amounted to 1.17% and the inhibition (Thailand/16681/1984, Concentration 99.9 uM, Number of replicates 2.0, Standard deviation 2.367239112425795 %) was found to be 7.83%.
Take `CC(C)NC(=O)CN1CCN(C(=O)C2CCN(c3ccc(C=O)cc3)CC2)CC1`: the inhibition under setting [1] came to 11.2%.
As to `Cc1cn2nnc(C(=O)N3CCC[C@H](c4nc(=O)[nH][nH]4)C3)c2c(=O)[nH]1`, the inhibition reads like this: (Thailand/16681/1984, Concentration 49.5 uM, Number of replicates 2.0, Standard deviation 1.1306810071407891 %) -1.83%; (Thailand/16681/1984, Concentration 99.01 uM, Number of replicates 2.0, Standard deviation 1.1436614778388714 %) -1.38%; (Thailand/16681/1984, Concentration 198.0 uM, Number of replicates 2.0, Standard deviation 0.31245549284811885 %) -1.83%.
With `Cc1cc(CO)c2cccc(Cc3cccc(C(=O)N[C@H]4C[C@@H](O)C4)c3)c2n1`, the inhibition is, setting by setting: (Thailand/16681/1984, Concentration 49.95 uM, Number of replicates 2.0, Standard deviation 0.3715430142368757 %) 6.97%; (Thailand/16681/1984, Concentration 99.9 uM, Number of replicates 2.0, Standard deviation 0.8666943057865014 %) 29.2%.
With `Cc1cc(CO)c2cccc(C[C@H](NC(=O)c3cc(C(F)F)nn3C)C(=O)O)c2n1`, the inhibition is, setting by setting: (Thailand/16681/1984, Concentration 49.95 uM, Number of replicates 2.0, Standard deviation 1.4383595761786832 %) 1.98%; (Thailand/16681/1984, Concentration 99.9 uM, Number of replicates 2.0, Standard deviation 0.48778570830386186 %) 5.89%.
Turning to `Cc1nc(N)c2cccc(Cl)c2n1`, the inhibition reads like this: (Thailand/16681/1984, Concentration 49.95 uM, Number of replicates 2.0, Standard deviation 5.075529174302592 %) -8.29%; (Thailand/16681/1984, Concentration 99.9 uM, Number of replicates 2.0, Standard deviation 2.1313934403537464 %) -8.87%.
For `COc1ccccc1N1CCN(C(=O)C2CCN(c3ccc(C=O)cc3)CC2)CC1`, under setting [1], the inhibition was 12.1%.
In the case of `NCCC(=O)Nc1cccc2cccnc12`, the inhibition was -9.45% (Thailand/16681/1984, Concentration 49.95 uM, Number of replicates 2.0, Standard deviation 1.674842930068702 %) and -7.49% (Thailand/16681/1984, Concentration 99.9 uM, Number of replicates 2.0, Standard deviation 2.956474982493684 %).
Consider `N[C@@H]1CCCC[C@H]1C(=O)Nc1cccc2cccnc12`, for which the inhibition (Thailand/16681/1984, Concentration 49.95 uM, Number of replicates 2.0, Standard deviation 3.2838754106489776 %) is -8.7% and the inhibition (Thailand/16681/1984, Concentration 99.9 uM, Number of replicates 2.0, Standard deviation 3.148144351005342 %) was -7.2%.
